Data published in PubChem BioAssay (NCATS).
Inconclusive results are not listed. Calls of active or inactive are those of the source. Calls come from the whole dose curve; as a rule, active = well fitted curve in the direction sought with a large enough effect; inconclusive = small, poorly fitted or top-dose-only effect, or another doubt; inactive = no such curve, though single readings can be large; an effect the other way counts as inactive or inconclusive.

Key:
[1] = Cell Proliferation Assay against the TMD8 Cell Line (AID 651645); details: TMD8 DLBCL cell line proliferation/viability; at 46.1 µM (top of the series);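 note: cells exposed to compound for 48 h before reading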
In short: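 Luminescent ATP read-out (CellTiter-Glo, 15 min RT) after 48 h compound exposure of log-growing TMD8 cells at 37C; percent activity scaled between DMSO as 100% and 9.2 uM bortezomib final as 0%.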

[2] = Cell Proliferation Assay against the HBL1 Cell Line (AID 651646); details: HBL1 DLBCL cells; at 46.1 µM (top of the series);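 note: cells exposed to compound for 48 h before reading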
In short: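 Luminescent ATP read-out (CellTiter-Glo) after 48 h compound exposure of HBL1 cells at 37 °C; percent activity was scaled between DMSO as 100% and 9.2 uM bortezomib (final) as 0%.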

[3] = Cell Proliferation Assay against the TMD8 Cell Line (Caspase readout at 16 hrs) (AID 651712)
In short: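 Apoptotic response of TMD8 cells was judged from caspase 3/7 activation following a 16 hour compound incubation at 37 °C. Luminescent signal was converted to percent activity, with DMSO set as 0% and 9.2 uM final bortezomib as 100%.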

[4] = Cell Proliferation Assay against the TMD8 Cell Line (Caspase readout at 8 hrs) (AID 651713)
In short: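 Seed log-phase TMD8 cells, add compound by pin tool, incubate 8 h at 37C under 5% CO2, equilibrate to room temperature, add Caspase-Glo, wait 15 min, read luminescence; percent activity uses DMSO and 9.2 uM bortezomib controls.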

CCCCOCCOc1nc(-c2ccc(C(=O)O)c(F)c2)sc1C
viability (% of control) [1]: 98.4%
viability, percent of control [2]: 84.4%
Potency [3]: inactive
Potency [4]: inactive

COC(=O)Nc1ccc(-c2nc(N3CCOCC3)c3cnn(C4CCN(C(=O)OC)CC4)c3n2)cc1
viability (% of control) [1]: 32.2%
viability, percent of control [2]: 51.1%
Potency [4]: inactive

COc1ccc(CCN(C)CCCOc2ccc(S(=O)(=O)c3[nH]c4ccccc4c3C(C)C)cc2)cc1OC
viability, percent of control [2]: 7.05%

CNC(=O)c1cc(COc2nnc(Nc3ccc(Cl)cc3)c3ccoc23)ccn1
viability, percent of control [2]: 6.77%

O=C(Nc1ccc(OC(F)(F)F)cc1)c1sccc1NCc1ccnc2ccccc12
viability, percent of control [2]: 26%
Potency [3]: inactive

CC(=O)Nc1cccc(-n2c(=O)n(C3CC3)c(=O)c3c(Nc4ccc(I)cc4F)n(C)c(=O)c(C)c32)c1
viability, percent of control [2]: 6.64%

CCOC(=O)[C@@H](N)CCC(=O)N[C@@H](CSCc1ccccc1)C(=O)N[C@@H](C(=O)OCC)c1ccccc1
viability, percent of control [2]: 89.4%

Cc1c(C(=O)Nc2ccc(N3C[C@@H](C)O[C@@H](C)C3)nc2)cccc1-c1ccc(OC(F)(F)F)cc1
viability, percent of control [2]: 32.3%

O=C(O)Cc1cccc(OCCCN(Cc2cccc(C(F)(F)F)c2Cl)CC(c2ccccc2)c2ccccc2)c1
viability (% of control) [1]: 8.71%
viability, percent of control [2]: 12.9%

CC(C)(C)c1[nH]cnc1C=c1[nH]c(=O)c(=Cc2ccccc2)[nH]c1=O
viability, percent of control [2]: 7.81%

CN(C)CCCNC(=O)c1ccc(-c2cc(O)c3ncccc3c2)cc1
viability (% of control) [1]: 2.8%
viability, percent of control [2]: 31%

COc1ccc2c(c1)CC[C@H]1[C@@H]2CC[C@]2(C)[C@@H](NCCCCCCN3C(=O)C=CC3=O)CC[C@H]12
viability (% of control) [1]: 15.9%
viability, percent of control [2]: 33.1%

CC1=C[C@@H]2[C@@H]([C@@H](O)C[C@@]3(C)[C@H]2C[C@@H](C)[C@]3(O)C(=O)CO)[C@@]2(C)Cc3cnn(-c4ccccc4)c3C=C12
viability, percent of control [2]: 2.33%
